From ChEMBL document CHEMBL3988442, “University of Dundee, Small-Polar-MMV Screening Library” (2021) come the findings set out here.

This experiment relates to Trypanosoma brucei. As to the kind of experiment: Trypanosoma brucei 72 hour study. The experiment is classed as functional, organism-based. Set-up: scale not given: in the data most compounds retested in dose-response had high values.

Molecules are shown by their SMILES. Among all 66,000 compounds or so, about 960 (1.5%) showed an effect of 50% or more. The sample as a whole holds a higher share of strong results than the screen did.

Consider `CCNc1nc(C(=O)N(C)Cc2nc(CC)no2)cs1`, for which, for the setting “30 µM, 30.03 µM”, the “Percent Effect” value was -27.33%.
Regarding `CC(C)c1nc(C2CCCN2c2ccnc(C3CCCC3)n2)no1` (stereo not given), where the note is “30.3 µM, […]”, the “Percent Effect” value was -51.91%.
On the same count and under the same terms, with `CC(C)c1nc(C2CCCN2c2cnc3cc(F)c(F)cc3n2)no1` (stereo not given) the figure was 85.34%; with `CC(C)c1nc(C2CCCN2c2cnc3ccccc3n2)no1` (stereo not given), -0.9034%; with `Cc1noc(C)c1CN1CCc2ncnc(-c3ccoc3)c2CC1.O=C(O)C(F)(F)F`, -51.79%.
As to `Cc1cnccc1CNCc1ccc(OC23CCCN(CC2)C3)cc1` (stereo not given), for the setting “30 µM, 30.03 µM”, the “Percent Effect” value is 6.423%.
Consider `c1ccc(Oc2ccc(OC34CCCN(CC3)C4)cc2)cc1` (stereo not given), for which the “Percent Effect” value (30.3 µM, […]) is 99.82%.
In the case of `O=c1[nH]nc(CNCc2ccc(OC34CCCN(CC3)C4)cc2)[nH]1` (stereo not given), the “Percent Effect” value (30 µM, 30.03 µM) was -0.5692%.
On the same count and under the same terms, with `COc1cc(C#N)ccc1OC12CCCN(CC1)C2` (stereo not given) the figure was -13.64%.
Take `c1ccc(Oc2cccc(OC34CCCN(CC3)C4)c2)cc1` (stereo not given): the “Percent Effect” value (30.3 µM, […]) is 99.26%.
For `Cc1nc(CNCc2cccc(OC34CCCN(CC3)C4)c2)n[nH]1` (stereo not given), the “Percent Effect” value (30 µM, 30.03 µM) worked out at 3.883%.
Regarding `Cl.O=C(Nc1cccc(CNCc2cccs2)c1)C1CC1`, the “Percent Effect” value (10 µM) is recorded as -25.65%.
For the compound `O=C(CC1CCC2(CC1)CCN(Cc1ccncc1)CC2)N1CCCC1.O=C(O)C(F)(F)F`, the “Percent Effect” value (30.3 µM, […]) was -30.07%.
Consider `CCCn1c(N2CCCC(C)C2)nc2c(C)nn(C)c2c1=O` (stereo not given), for which the “Percent Effect” value (30.3 µM, […]) came to 99.54%.
Same read-out and setting: under `CCCn1c(N2CCCC2)nc2c(C)nn(C)c2c1=O` stands -10.23%; under `CCCn1c(N2CCCCC2)nc2c(C)nn(C)c2c1=O`, -27.42%.
For `CC(C)CS(=O)(=O)N1C[C@H]2C[C@H](C(=O)N3CCOCC3)[C@@H](C1)O2`, the “Percent Effect” value (30.3 µM, […]) was -39.74%.
For the compound `COc1ncccc1CNc1snc(Cl)c1C#N`, the “Percent Effect” value (30 µM, 30.03 µM) was -23.85%.
On the same count and under the same terms, with `CCN(CC)CCNC(=O)c1cc(C(C)C)nc(N2CCCC2)n1` the figure was -3.491%.
Regarding `CC(C)c1cc(C(=O)NCCCN(C)C)nc(N2CCCC2)n1`, where the note is “30.3 µM, […]”, the “Percent Effect” value is given as 85.35%.
Same read-out and setting: with `COCCCNC(=O)c1cc(C(C)C)nc(N2CCCC2)n1` the figure was -9.807%; with `Cc1nc(C(=O)N2CC[C@@]3(C[C@@H](NS(C)(=O)=O)CCO3)C2)cs1`, -224.6%; with `Cc1ccn(-c2ccc(NCc3ccnc(N4CCCCC4)c3)nn2)n1`, 100.1%.
On the same count and under the same terms, with `Cc1ccn(-c2ccc(NCc3cccnc3N3CCCCC3)nn2)n1` the figure was 1.055%; with `Cc1ccn(-c2ccc(NCc3ccccc3F)nn2)n1`, -5.586%; with `CC1c2ncc(CNC(=O)C3CC3)n2CCN1Cc1ccsc1.O=C(O)C(F)(F)F` (stereo not given), -8.055%.
The same measure, in the same setting: under `O=C(CCOCC(F)(F)F)NS(=O)(=O)c1cccnc1` stands -16.93%; under `N#Cc1cccc(S(=O)(=O)NC(=O)COCC(F)(F)F)c1`, -64.9%.
For the compound `N#Cc1cccc(S(=O)(=O)NC(=O)CCOCC(F)(F)F)c1`, the “Percent Effect” value (30.3 µM, […]) is on record as 72.29%.
The same measure, in the same setting: under `CN(C)c1ncc(-c2cc(C(=O)NCCC#N)n(CC3CC3)c2)cn1.O=C(O)C(F)(F)F` stands -1.079%; under `Cn1cc(C(=O)N2CCCC(Cc3cccc4ncccc34)C2)cn1` (stereo not given), -45.5%.
`CC(C)(C)C(=O)NCCc1ccn(-c2ccccc2)n1`: for the setting “30 µM, 30.03 µM”, the “Percent Effect” value turned out to be 103.6%.
For `COCCNC(=O)NCCc1ccn(-c2ccccc2)n1`, the “Percent Effect” value (30 µM, 30.03 µM) came out at 42.02%.
As for `CCN(CC)C(=O)NCCc1ccn(-c2ccccc2)n1`, the “Percent Effect” value (10 µM) turned out to be 99.69%.
Consider `CC(C)(CNC(=O)NCCc1ccn(-c2ccccc2)n1)C(N)=O`, for which, under “10 µM”, the “Percent Effect” value is given as -34.81%.
With `CC(C)CC(=O)NCCCc1cc(N)n(-c2ccccc2)n1`, under “30 µM, 30.03 µM”, the “Percent Effect” value was -23.13%.
For the compound `CC(C)CCC(=O)NCCc1ccn(-c2ccccc2)n1`, the “Percent Effect” value (10 µM) came out at 100.3%.
Consider `O=C(CCNc1ncccn1)NCCc1ccn(-c2ccccc2)n1`, for which the “Percent Effect” value (30 µM, 30.03 µM) worked out at 19.3%.
Turning to `CCC(CC)C(=O)NCCc1ccn(-c2ccccc2)n1`, the “Percent Effect” value (10 µM) is recorded as -35.97%.
Same read-out and setting: with `CC(C)(C)C(=O)NCCC(=O)NCCc1ccn(-c2ccccc2)n1` the figure was -35.6%; with `CC(C)c1nc(C2CCCN2Cc2nnc(C3CCC3)o2)no1` (stereo not given), -24.2%.
Consider `CN(C)CC(=O)N1CCCC1c1cncc(Oc2ccc(F)cc2)n1` (stereo not given), for which, for the setting “30.3 µM, […]”, the “Percent Effect” value is reported as -19.56%.
For `COc1c(C2CCCN2C(=O)c2ccc(C#N)c(C)n2)c(C)nn1C` (stereo not given), the “Percent Effect” value (10 µM) is listed as -24.86% and the “Percent Effect” value (30.3 µM, […]) came out at 0.3708%.
`Cc1ccccc1Cc1nc(CSc2nnc(N)n2C2CC2)no1`: under “30.3 µM, […]”, the “Percent Effect” value came to 69.45%.
Turning to `CCc1nc(CSc2nnc(N)n2C2CC2)no1`, the “Percent Effect” value (30.3 µM, […]) is listed as -10.47%.
The same measure, in the same setting: with `Cc1ccccc1Cc1nc(CSc2nnc(N)n2C)no1` the figure was 30.54%.
As to `O=C1NCCN1C1CCN(CCOc2ccccc2F)CC1`, the “Percent Effect” value (10 µM) was -33.22%.
Take `Cc1ccc(CN2C[C@@H]3CCCO[C@@H]3[C@H](N(C)Cc3ccco3)C2)o1.O=C(O)C(F)(F)F.O=C(O)C(F)(F)F`: the “Percent Effect” value (30 µM, 30.03 µM) is given as 25.08%.
On the same count and under the same terms, with `CCCN1CCCn2c(nc(CNC(=O)c3cnoc3C)cc2=O)C1.O=C(O)C(F)(F)F` the figure was 19.21%.
